# Compounds with a hit are over-represented: about 5.9% of the library has one in this group of screens.
# ABHD5 PLIN5 PPI: ABHD5-PLIN5 interaction inhibitors, primary screen, cell lysate, split luciferase complementation, luminescence. Split G. princeps luciferase complementation, 4 h. inhibition, % at 4 µM. 360,000 tested, 0.78% active. AID 602281, 2012;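 active = inhibition above the mean inhibition across every tested compound plus 3 SD, cut at about 22% in these data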
# PRMT1 inh: PRMT1 methyltransferase inhibitors, primary screen, biochemical, fluorescence polarization; Protein arginine N-methyltransferase 1 (Homo sapiens), Q99873; recombinant PRMT1, activity-based probe fluorescence polarization; inhibition, % at 2.79 µM; 370,000 tested, 1.3% active; AID 652257, 2013;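 active = inhibition above about 21% made by adding two undisclosed values, limit read from the data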
# Rtt109 HAT inh: inhibitors of C. albicans Rtt109/Vps75 HAT, primary screen, biochemical, ThioGlo CoA-SH fluorescence, plate reader | Histone acetyltransferase RTT109 (Candida albicans (strain SC5314 / ATCC MYA-2876)), … | purified Rtt109/Vps75, 4 h | inhibition, % at 34.9 µM | 330,000 tested, 0.16% active | AID 540336, 2011;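 active = inhibition of at least 50% in every replicate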
# Target sequence (Q5AAJ8 whole entry, looked up): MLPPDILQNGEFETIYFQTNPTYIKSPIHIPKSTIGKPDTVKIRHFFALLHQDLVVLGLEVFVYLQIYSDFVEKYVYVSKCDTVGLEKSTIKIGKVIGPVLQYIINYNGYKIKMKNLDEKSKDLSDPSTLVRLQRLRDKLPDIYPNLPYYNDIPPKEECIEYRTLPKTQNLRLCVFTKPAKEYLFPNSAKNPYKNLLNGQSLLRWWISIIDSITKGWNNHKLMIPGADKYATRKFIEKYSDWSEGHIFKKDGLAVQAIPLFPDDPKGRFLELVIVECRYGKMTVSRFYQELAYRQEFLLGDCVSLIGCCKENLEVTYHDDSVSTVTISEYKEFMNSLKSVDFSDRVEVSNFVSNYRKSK
# rCAG RNA binder: binders of r(CAG) RNA repeats, primary screen, biochemical, fluorescence | r(CAG) RNA repeat, TO-PRO-1 dye displacement fluorescence | inhibition, % at 3 µM | 370,000 tested, 1.3% active;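 active = inhibition above the plate cutoff, the mean of all test compounds on that plate plus 3 SD, cut at about 35% in these data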;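 also: higher means more dye released from RNA so lower well fluorescence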
# ALR H2O2 inh: inhibitors of human ALR sulfhydryl oxidase, primary screen, biochemical, H2O2 detection, HRP-luminol luminescence, single point. 290,000 tested, 3.8% active. FAD-linked sulfhydryl oxidase ALR (Homo sapiens), P55789. AID 485317, 2010. purified ALR, DTT oxidation. inhibition, % (concentration not given with the values);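 active = mean replicate inhibition above about 79%, with every replicate also reaching it, limit read from the data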
# Target sequence (P55789 whole entry, looked up): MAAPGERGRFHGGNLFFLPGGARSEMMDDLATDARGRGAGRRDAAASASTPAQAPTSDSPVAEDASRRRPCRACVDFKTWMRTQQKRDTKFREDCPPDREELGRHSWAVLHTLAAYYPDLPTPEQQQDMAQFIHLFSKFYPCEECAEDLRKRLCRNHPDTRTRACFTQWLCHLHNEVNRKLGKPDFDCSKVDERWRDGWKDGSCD
# LANA-H2A inh: blockers of LANA interaction with H2A/H2B – biochemical, FP readout, HTS, primary screen | 320,000 tested, 0.6% active | cell-free LANA-H2A/H2B peptide, fluorescence polarization | inhibition, % (concentration not given with the values); in the data active = inhibition mostly above about 10%, no sharp cut-off; inactive = mostly below about 6.7%
# Hits are given with their value; n = inactive; u = inconclusive; x = no result given.
SMILES,ABHD5 PLIN5 PPI,PRMT1 inh,Rtt109 HAT inh,rCAG RNA binder,ALR H2O2 inh,LANA-H2A inh
COc1ccc(N2CCN(C(=O)CNC(=O)c3ccc4ccccc4c3)CC2)cc1,n,n,n,n,n,n
Cc1cccc(N2C(=O)c3cccc4c(N(C)CCO)ccc(c34)C2=O)c1,n,x,n,x,n,20
COc1ccc(-c2cnc(C(O)c3ccc(OC)c(F)c3)[nH]2)cc1 (centres undefined),n,n,x,n,x,x
COc1ccc(Nc2nc3ccccc3nc2NS(=O)(=O)c2cccs2)c(OC)c1,n,n,n,n,n,n
O=C1Nc2ccc(C(=O)O)c(O)c2C1=O,n,n,n,n,x,x
Cc1ccccc1NC(=O)CSc1n[nH]c(-c2ccco2)n1,n,n,n,n,n,15.8
Cc1cc(-c2c(C)[nH]n(-c3ccccc3)c2=O)n[nH]1,n,n,n,n,81,n
C/C(=N/NC(=O)CN1CCN(S(=O)(=O)c2ccc(Br)cc2)CC1)c1cccnc1,n,n,n,n,n,n
Cc1nnsc1C(=O)NNc1c(Cl)cccc1Cl,n,n,n,n,98.5,n
COC(=O)c1cc2c(c3c4cc(F)ccc4n(C(=O)c4ccccc4)c13)C(=O)N(C1CCCCC1)C2,x,n,x,n,x,x
CC(COc1cccc(Br)c1)CN1CCC(C(O)(c2ccccc2)c2ccccc2)CC1 (centres undefined),x,n,x,n,x,x
COc1ccc(C2=NN(c3nc(-c4ccc(CNC(C)=O)cc4)cs3)C(c3ccco3)C2)cc1 (centres undefined),n,n,n,n,99,n
COc1cc(/C=N/NC(=O)CN(Cc2ccco2)S(=O)(=O)c2ccccc2)ccc1O,n,n,n,n,100,n
Cc1ccc(NC(=O)CSCC(=O)N(C)Cc2c(F)cccc2Cl)cc1,n,n,x,n,x,x
COCCCN1C(=O)[C@H](CC(=O)NCC23CC4CC(CC(C4)C2)C3)[C@]2(C(=O)OC)CCCCC=C12,x,n,x,n,x,x
CC1(C(=O)Nc2cnc3ccccc3c2)CCN1Cc1ccc(OC(F)(F)F)cc1 (centres undefined),n,n,x,n,x,x
O=C(CSC1CC(=O)N(c2ccc(C(=O)O)cc2)C1=O)Nc1ccc2ccccc2c1 (centres undefined),n,n,n,n,100,n
NC1=NC[C@H](Cc2ccc(O)cc2)N1CCC12CC3CC(CC(C3)C1)C2,n,n,n,n,93,n
CCCN1CCCCC(NC(=O)c2ccccc2C)C1=O (centres undefined),x,n,x,n,x,x
Cc1nc2ccc(NC(=O)c3cc(F)cc(F)c3)cc2c(=O)[nH]1,x,n,x,n,x,x
O=C(O)c1ccc(N/N=C/c2ccc(F)c(F)c2)cc1,n,n,n,n,x,n
CCOC(=O)N1CCc2cc(OC)c(OC)c3c2c1cc1cc(OC)c(OC)cc13,n,n,n,n,x,x
CCOC(=O)c1cc(NCc2cccs2)ccc1N1CCOCC1,n,n,n,n,99,n
COc1cc(NC2c3ccccc3C(=O)N2c2cc(C)ccn2)cc(OC)c1OC (centres undefined),n,n,n,n,95.0,n
O=C(O)C1CCN(C(=O)CSc2nc3ccccc3s2)CC1,n,n,n,n,n,n
SMILES,ABHD5 PLIN5 PPI,PRMT1 inh,Rtt109 HAT inh,rCAG RNA binder,ALR H2O2 inh,LANA-H2A inh
O=C1NC[C@H](CCCCN2CCN(CC3CCCCC3)C(=O)C2=O)N(CCC2CCCCC2)C1=O,n,n,x,n,x,x
CC1(C)CC(=O)C(C(C2=C(O)CC(C)(C)CC2=O)c2cccc(O)c2)C(=O)C1 (centres undefined),n,n,n,n,n,n
c1ccc2c(Nc3ccc4c(c3)OCCO4)c3c(nc2c1)CCCC3,n,n,n,n,90,n
CCN(CC)CCn1c2c(c(SCC(=O)Nc3nc4ccc(C)cc4s3)nc1=O)CCC2,n,n,n,n,n,n
COc1cc2c(cc1OC)C(c1ccc(N(C)C)cc1)CC(=O)N2 (centres undefined),n,n,n,n,n,n
COc1ccc(C(=O)CC(=O)c2ccc(C(C)(C)C)cc2)cc1,n,n,n,n,x,x
Cc1ccc(NC(=O)N/C=C/c2ccco2)cc1C,n,n,n,n,87,n
COC1=C[C@H](C(=O)NCc2ccc(Cl)cc2)C(C)C(c2ccccc2)CC1=O (some centres undefined),x,n,x,n,x,x
Cc1csc(=N)n1-c1ccc(Cl)cc1,n,n,n,n,96,n
COc1ccc(NC(=O)CSc2nccn2C)cc1S(N)(=O)=O,n,n,n,n,98.7,n
O=C(NCc1ccc(C(F)(F)F)cc1)O[C@H]1CC[C@@]23CCCN2C(=O)CCC[C@H]3C1,x,n,x,x,x,x
COc1ccc(NC(=O)CN(C)C(=O)c2ccccc2SCC(=O)N2CCCC2)cc1,n,n,n,n,n,19
CCc1nc2ccc(C(=O)NCCc3ccc(OC)c(OC)c3)cc2nc1CC,n,n,n,n,n,n
c1coc(-c2nnc(SCc3cn4ccccc4n3)o2)c1,n,n,n,n,n,n
Cc1nnc(SCC(=O)Nc2ccc(N(C)C)cc2)n(N)c1=O,n,n,n,n,99,n
Cn1c(=O)c(=O)n(C)c2cc(S(=O)(=O)N3CCC(Cc4ccccc4)CC3)ccc21,n,n,n,n,x,12.6
CC1CC(Nc2ccccc2N)=CC(=O)O1 (centres undefined),n,n,n,n,86,n
O=c1cc(CO)oc(C(Nc2ccccn2)c2ccccc2F)c1O (centres undefined),n,n,n,n,97,n
COC(=O)[C@]12C[C@H](CC(=O)N3CCCCC3)C(=O)N(Cc3ccc(Cl)cc3Cl)C1=C[C@H](C1CCCC1)O[C@@H]2C,x,n,x,n,x,x
Cc1sc2nc(CSCC(=O)NC(C)(C)C)[nH]c(=O)c2c1C,n,n,x,n,99,n
CC(CCc1ccccc1)NC(=O)CN1CCN(Cc2ccc(Cl)cc2)C1=O (centres undefined),n,n,n,n,x,n
O=C(N/N=C/c1ccc(O)cc1)c1nc(-c2ccccc2)n(-c2ccccc2)n1,n,n,n,n,98,n
O=C(/C=C/c1ccco1)NC1CCCC1,n,n,u,n,n,n
O=C(Cn1ncn2c(cc3ccccc32)c1=O)NCc1ccco1,29.3,n,n,n,n,n

# Compound activity: PubChem BioAssay, several laboratories
